Calls of active or inactive are those of the source.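 How the source made its calls: active means any rise in protein melting temperature, meaning a thermal shift above zero; inactive means the rest.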
Each compound was assayed against Luciferin 4-monooxygenase (Photinus pyralis) (UniProt P08659) (assay: Thermal Shift Assay for Inhibitors of FLuc (Firefly Luciferase, Photinus pyralis) in Presence of ATP). Conditions: Purified FLuc with ATP, SYPRO Orange thermal shift; at 200 µM; stronger effect = higher value.
Sequence of Luciferin 4-monooxygenase (Photinus pyralis) (P08659 whole entry, looked up): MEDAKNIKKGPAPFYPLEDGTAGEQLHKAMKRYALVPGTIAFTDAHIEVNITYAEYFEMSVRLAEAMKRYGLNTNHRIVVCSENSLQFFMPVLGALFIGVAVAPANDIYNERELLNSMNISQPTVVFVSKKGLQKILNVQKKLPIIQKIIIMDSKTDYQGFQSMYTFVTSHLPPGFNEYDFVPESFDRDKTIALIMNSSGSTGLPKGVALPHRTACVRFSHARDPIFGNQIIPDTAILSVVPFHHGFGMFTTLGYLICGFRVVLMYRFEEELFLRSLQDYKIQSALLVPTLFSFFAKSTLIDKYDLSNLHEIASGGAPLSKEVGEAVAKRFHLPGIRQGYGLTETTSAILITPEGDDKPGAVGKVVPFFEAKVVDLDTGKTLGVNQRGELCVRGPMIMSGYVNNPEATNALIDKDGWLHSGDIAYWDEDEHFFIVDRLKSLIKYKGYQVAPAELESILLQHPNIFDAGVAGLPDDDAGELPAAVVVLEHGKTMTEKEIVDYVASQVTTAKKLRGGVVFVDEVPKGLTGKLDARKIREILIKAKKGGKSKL
Text: Firefly (Photinus pyralis) luciferase (FLuc) is widely used as a reporter in biological assays. […] In order to determine if FLuc thermal stabilization parallels inhibitor potency, a fluorescence-based thermal denaturation assay was developed in this present study. An environmentally sensitive fluorescence dye, SYPRO Orange (Invitrogen, presently Life Technologies) was utilized to monitor the fluorescence change as a function of temperature. The dye preferentially binds to the hydrophobic regions of the protein, and its high signal-to-noise ratio, large Stokes shift and high excitation wavelength make it ideal for thermal shift application. In this assay, the melting temperature (Tm) (the inflection point of the protein melt transition) was assessed for each sample tested. Differences in the Tm between controls and compound-containing samples were determined (the thermal shift or delta Tm), and compounds were ranked by the degree of their thermal shift at the top concentration (200 uM). […] FLuc catalyzes light production in bioluminescent organisms. The reaction requires luciferin, ATP and O2 as substrate, and it includes the formation of a luciferyl-AMP intermediate and the subsequent production of light, AMP, oxyluciferin and CO2. In this study, PTC124 and analogues were evaluated for their potential to stabilize FLuc in the absence and presence of ATP. This particular BioAssay is in the presence of ATP. See related BioAssay "Thermal Shift Assay for Inhibitors of FLuc (Firefly Luciferase, Photinus pyralis) in the Absence of ATP" See [6] for more details on this assay and related studies. Welch, et al. PTC124 targets genetic disorders caused by nonsense mutations. Nature 447 (2007) 87-91. D.S. Auld, N. Thorne, W.F. Maguire, and J. Inglese, Mechanism of PTC124 activity in cell-based luciferase assays of nonsense codon suppression. Proc Natl Acad Sci U S A 106 (2009) 3585-90. D.S. Auld, N. Thorne, D.T. Nguyen, and J. Inglese, A specific mechanism for nonspecific activation in reporter-gene assays. ACS Chem Biol 3 (2008) 463-70. [4]F.H. Niesen, H. Berglund, and M. Vedadi, The use of differential scanning fluorimetry to detect ligand interactions that promote protein stability. Nat Protoc 2 (2007) 2212-21. J.R. de Wet, K.V. Wood, M. DeLuca, D.R. Helinski, and S. Subramani, Firefly luciferase gene: structure and expression in mammalian cells. Mol Cell Biol 7 (1987) 725-37. Auld, et al. Molecular Basis for the High Affinity Binding and Stabilization of Firefly Luciferase by PTC124. Proc Natl Acad Sci U S A, accepted.
Assay Protocol: 1.8 uM FLuc was tested in Tris-acetate buffer (pH 7.6) or phosphate buffer saline (pH 7.4). ATP final concentration was 2 mM. Compounds were tested at 200 uM. Data was captured on an iQ5 Real Time PCR Detection system (Bio-Rad) using a temperature range from 20 to 95C in increments of 1C and a ramping rate of 0.1C/s. Fluorescence intensity changes (Ex 490/Em 575 nm) were monitored with a charge-coupled device (CCD) camera. Buffer: 50 mM Tris-acetate, pH 7.6 (with or without 2 mM ATP); 1X PBS, pH 7.4 (with or without 2 mM ATP)

Thermal shift (delta Tm), active:
O=C(O)c1cccc(-c2noc(-c3ccccc3F)n2)c1 13.1 C, Nc1ncnc2c1ncn2[C@@H]1O[C@H](COP(=O)(O)OC(=O)c2cccc(-c3noc(-c4ccccc4F)n3)c2)[C@@H](O)[C@H]1O 12.6 C, O=C(O)c1cccc(-c2noc(-c3cccc(Cl)c3)n2)c1 11.8 C, NC(=O)c1cccc(-c2noc(-c3ccccc3F)n2)c1 6.12 C, O=C(O)c1ccc(-c2noc(-c3ccccc3F)n2)cc1 11.6 C, Fc1ccccc1-c1nc(-c2cccc(-c3nn[nH]n3)c2)no1 6.04 C, O=C(O)c1ccccc1-c1noc(-c2ccccc2F)n1 5.48 C, NC(=O)c1ccccc1-c1noc(-c2ccccc2F)n1 3.72 C

— PubChem BioAssay AID2228 (National Center for Advancing Translational Sciences (NCATS), 2010)
